We go through 27 compounds from PubChem BioAssay AID1159606 (Sanford-Burnham Center for Chemical Genomics, 2016).

As a reminder, the inhibition is the change of the read-out against control, counted positive when it falls.

Molecules are shown by their SMILES. Among all 360,000 compounds or so, about 7,300 (2%) were called active. Cut-off read from the data, not from the text of the source: active = inhibition above about 50%; inactive = the rest. Shown is part of a subset that was picked to be rich in actives.

The assay can be described thus: blockers of TWEAK-induced Fn14 reporter activity – luciferase reporter cells, uHTS, primary screen (AID 1159606). To be noted: TWEAK-stimulated Fn14 reporter cells, luciferase luminescence, 8 h; at 10 µM; hits give high values. On the technique in general: Reporter assays use an easily measured gene product as a stand-in for the process of interest.
For the compound `CCOC(=O)c1c(N=CN(C)C)c(C#N)c2n1CCCC2`, the inhibition is -13.8% (inactive).

Turning to `CC(C)Nc1ncnc2c1ncn2[C@H]1CN(Cc2ccncc2)C[C@@H](CO)O1`, the inhibition was -31.2% (inactive).

For `N#Cc1ccccc1Sc1ccccc1C(=O)OCC(=O)NC1CCCCC1`, the inhibition is 1.09% (inactive).

Turning to `O=C(NNC(=O)c1ccc(-n2cncn2)c([N+](=O)[O-])c1)c1ccccc1`, the inhibition is 2.77% (inactive).

Regarding `CCOc1ccc(-c2c(C)n([O-])c3c([n+]2=O)CCCC3)cc1`, the inhibition is -15.2% (inactive).

For the compound `COc1ccc(CCNC(=O)c2c(C)nn(-c3ccccc3)c2Cl)cc1`, the inhibition was -12.5% (inactive).

Regarding `COc1cccc(-c2cc3nc(NCCOc4ccccc4Cl)n(C)c(=O)c3s2)c1`, the inhibition was 15.1% (inactive).

For `O=C(OC1CC2CC1[C@H]1CCCCN1C2=O)N1CCOCC1` (some centres not stated), the inhibition was 24.2% (inactive).

`O=C(CCC(=O)OCc1cccc(C(=O)Oc2ccccc2)c1)Nc1cccc2ccccc12`: the inhibition is -15.2% (inactive).

As to `COc1ccccc1-n1nnnc1S(=O)(=O)Cc1ccc(Cl)cc1`, the inhibition is 102% (active).

Consider `CCc1ccc2c(c1)NC(=O)C2(C)Cc1ccc(OC(F)(F)F)cc1` (configuration not stated), for which the inhibition is 8.25% (inactive).

As to `CC(C)CC(CO)N1CCN(C(=O)c2ccc(Cl)cc2Cl)CCC1=O` (configuration not stated), the inhibition is 10.3% (inactive).

As to `O=C(NCC(c1cccs1)N1CCOCC1)c1cc(Cl)ccc1[N+](=O)[O-]` (configuration not stated), the inhibition was 7.3% (inactive).

For the compound `CCN(c1ccccc1)S(=O)(=O)c1cc2c(cc1C)n(C)c(=O)c(=O)n2C`, the inhibition was -4.66% (inactive).

`COc1ccc([C@H]2[C@H](C(C)=O)N3N=Cc4ccccc4C3C23C(=O)OC(C)(C)OC3=O)cc1` (some centres not stated): the inhibition is 10.5% (inactive).

In the case of `COc1ccc(N(CC(=O)Nc2ccc(C)cc2C)S(=O)(=O)c2ccccc2[N+](=O)[O-])c(OC)c1`, the inhibition is 0.97% (inactive).

On to `CCOC(=O)c1c(-c2ccccc2)oc2cc(Br)c(O)c(C=O)c12`, for which the inhibition is 97.5% (active).

As for `O=C(COC(=O)c1cc(=O)[nH]c2ccccc12)Nc1nc(-c2cccc(Br)c2)cs1`, the inhibition was 75.8% (active).

For `CC(=O)Nc1cc(-c2ccccc2N(C)C)cn2c(-c3ccc(F)c(Cl)c3)cnc12`, the inhibition is -9.86% (inactive).

As to `COc1ccccc1N1CCN(C(=O)CCS(=O)(=O)c2ccc3c(c2)NC(=O)C(C)S3)CC1` (configuration not stated), the inhibition is 21.7% (inactive).

On to `CC(C)NC(=O)c1ccccc1S(=O)c1ccccc1C#N` (configuration not stated), for which the inhibition is 3.58% (inactive).

Turning to `CCOc1ccc(Cn2c(SCCCCC#N)nc3c2c(=O)n(C)c(=O)n3C)cc1OCC`, the inhibition was -21.4% (inactive).

Regarding `CCCCOC(=O)Nc1sc2nc(C)cc(C)c2c1-n1cccc1`, the inhibition was 0.84% (inactive).

In the case of `O=C(/C=C/Sc1ncn[nH]1)c1ccc(Cl)cc1`, the inhibition was 46.2% (inactive).

`COc1ccccc1CN1CCNC(=O)C1CC(=O)N(C)CC1CCOCC1` (configuration not stated): the inhibition is 1.59% (inactive).

`Cc1cc(Cl)c(S(=O)(=O)N(C)C)cc1OCC(N)=O`: the inhibition was 12.6% (inactive).

As to `CN(C)C(=O)c1cccc(-c2cnc3sc(NCc4ccc5c(c4)OCO5)nn23)c1`, the inhibition was 81.9% (active).
